Only a selection was taken, and the strongest signals are over-represented in it overall.
Experiments:
Experiment in all cases: glycan array binding signal (z-score within array); higher = stronger binding
Conditions in all cases: glycan notation: IUPAC condensed, linker removed
[1] = biological target: Gal(b1-4)GlcNAc(b1-6)[Gal(b1-4)GlcNAc(b1-3)]GalNAc
Outline: (§1)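 The binding signal is a Z-score computed within each array and averaged over linkers. Arrays of the same protein sequence at different concentrations or buffers were also averaged together. Data originate from 3228 arrays in the Consortium for Functional Glycomics database, kept only where the protein sequence was available.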

[2] = biological target: Gal3S(b1-4)[Fuc(a1-3)]Glc6S
Outline: as §1

Gal6S(b1-3)GlcNAc = biological target: Gal6S(b1-3)GlcNAc
Outline: as §1

Gal6S(b1-4)GlcNAc6S = biological target: Gal6S(b1-4)GlcNAc6S
Outline: as §1

GalNAc(b1-4)Gal(b1-4)Glc = biological target: GalNAc(b1-4)Gal(b1-4)Glc
Outline: as §1

[3] = biological target: GalNAc(b1-4)GlcNAc(b1-3)GalNAc(b1-4)GlcNAc
Outline: as §1

[4] = biological target: GlcNAc(b1-2)[GlcNAc(b1-4)]Man(a1-3)[GlcNAc(b1-4)][GlcNAc(b1-2)[GlcNAc(b1-6)]Man(a1-6)]Man(b1-4)GlcNAc(b1-4)GlcNAc
Outline: as §1

GlcNAc(b1-4)GlcNAc = biological target: GlcNAc(b1-4)GlcNAc
Outline: as §1

[5] = biological target: GlcNAc(b1-6)Gal(b1-4)GlcNAc
Outline: as §1

[6] = biological target: Man(a1-2)Man(a1-2)Man(a1-6)[Man(a1-3)]Man
Outline: as §1

Man(a1-2)Man(a1-3)Man = biological target: Man(a1-2)Man(a1-3)Man
Outline: as §1

Man(a1-6)Man = biological target: Man(a1-6)Man
Outline: as §1

MurNAc(b1-4)GlcNAc = biological target: MurNAc(b1-4)GlcNAc
Outline: as §1

[7] = biological target: Neu5Ac(a2-3)Gal(b1-3)GalNAc(b1-4)[Neu5Ac(a2-3)]Gal(b1-4)Glc
Outline: as §1

[8] = biological target: Neu5Ac(a2-3)Gal(b1-3)GlcNAc(b1-2)Man(a1-3)[Neu5Ac(a2-3)Gal(b1-3)GlcNAc(b1-2)Man(a1-6)]Man(b1-4)GlcNAc(b1-4)GlcNAc
Outline: as §1

[9] = biological target: Neu5Ac(a2-3)Gal(b1-3)GlcNAc(b1-3)Gal(b1-4)GlcNAc
Outline: as §1

[10] = biological target: Neu5Ac(a2-3)Gal(b1-3)GlcNAc(b1-6)GalNAc
Outline: as §1

[11] = biological target: Neu5Ac(a2-3)Gal(b1-3)[Fuc(a1-4)]GlcNAc(b1-3)Gal(b1-3)[Fuc(a1-4)]GlcNAc
Outline: as §1

[12] = biological target: Neu5Ac(a2-3)Gal(b1-3)[Neu5Ac(a2-6)]GlcNAc(b1-3)[Fuc(a1-3)[Gal(b1-4)]GlcNAc(b1-6)]Gal(b1-4)Glc
Outline: as §1

[13] = biological target: Neu5Ac(a2-3)Gal(b1-4)GlcNAc(b1-2)Man(a1-3)[Neu5Ac(a2-6)Gal(b1-4)GlcNAc(b1-2)Man(a1-6)]Man(b1-4)GlcNAc(b1-4)GlcNAc
Outline: as §1

[14] = biological target: Neu5Ac(a2-3)Gal(b1-4)GlcNAc(b1-2)[Neu5Ac(a2-3)Gal(b1-4)GlcNAc(b1-4)]Man(a1-3)[GlcNAc(b1-4)][Neu5Ac(a2-3)Gal(b1-4)GlcNAc(b1-2)[Neu5Ac(a2-3)Gal(b1-4)GlcNAc(b1-6)]Man(a1-6)]Man(b1-4)GlcNAc(b1-4)GlcNAc
Outline: as §1

[15] = biological target: Neu5Ac(a2-3)Gal(b1-4)GlcNAc(b1-3)Gal(b1-3)GlcNAc
Outline: as §1

Neu5Ac(a2-6)Gal = biological target: Neu5Ac(a2-6)Gal
Outline: as §1

[16] = biological target: Neu5Ac(a2-6)Gal(b1-3)GlcNAc(b1-3)[Gal(b1-4)GlcNAc(b1-6)]Gal(b1-4)Glc
Outline: as §1

[17] = biological target: Neu5Ac(a2-6)Gal(b1-4)GlcNAc(b1-2)Man(a1-3)[Man(a1-6)]Man(b1-4)GlcNAc(b1-4)GlcNAc
Outline: as §1

[18] = biological target: Neu5Ac(a2-6)Gal(b1-4)GlcNAc(b1-2)Man(a1-3)[Neu5Ac(a2-6)Gal(b1-4)GlcNAc(b1-2)Man(a1-6)]Man(b1-4)GlcNAc(b1-4)[Fuc(a1-6)]GlcNAc
Outline: as §1

[19] = biological target: Neu5Ac(a2-6)Gal(b1-4)GlcNAc(b1-2)Man(a1-6)[Gal(b1-4)GlcNAc(b1-2)Man(a1-3)]Man(b1-4)GlcNAc(b1-4)GlcNAc
Outline: as §1

[20] = biological target: Neu5Gc(a2-3)Gal(b1-4)[Fuc(a1-3)]GlcNAc
Outline: as §1

[21] = biological target: Neu5Gc(a2-8)Neu5Gc(a2-3)Gal(b1-4)GlcNAc(b1-3)Gal(b1-4)GlcNAc
Outline: as §1

B1: GS13686A-pdi-553-26-553 (Parabacteroides distasonis) (protein)
chain: NENPDKPTDDVNYNMNEPRLASTLRGGLIIEGNVEQRLKPLQIDFYSQMTVDGGGWGTKNYIQDDEWNNLVWEEYLKQIASINIVIRSLTEKDKDAYANTIAFARIWRVYVHTLAADKFGPMPFPAYEIVEANPPYKSLKDIYDEYFRELDAAINGFNDSAQPIFSDAGIDLIYKNDVSKWKRFANSLRLRLAVRLTEVDQEKCIAEANAAISSPAGLISDKADNAYMPPKADGSWGQDYNYTMFQITWSGPICMSKSVEKLVTNIGGVAWPQGVVNQTSGVAVSSVHPEKVDPRAPKIFQPGIENGDWKGLVYGPKAEEANTGIYQSKQCAELGFIIKDGYPYKSRPYDLFLSEEVHFLKAELYARGFIAGDAKSEYEAGVRASFATWGVTSEVDDYLTSTEKNEAGTSARYDDQQGAGNTALEKIITQKYIAGIPDLAQEGWNDKRRLNLPRLDVAVYRDQAVYNNNDKDILKSANFIKRMRYPTKESLINATEYEKGKSMLGGKGDIVSTPLWWDKNSNYCTSSK
glycan array binding signal (z-score) [1]: -0.002
glycan array binding signal (z-score) [2]: 0.425
glycan array binding signal (z-score) (Gal6S(b1-3)GlcNAc): 22.6
glycan array binding signal (z-score) (Gal6S(b1-4)GlcNAc6S): -0.176
glycan array binding signal (z-score) (GalNAc(b1-4)Gal(b1-4)Glc): 0.208
glycan array binding signal (z-score) [3]: 0.492
glycan array binding signal (z-score) [4]: -0.24
glycan array binding signal (z-score) (GlcNAc(b1-4)GlcNAc): -0.294
glycan array binding signal (z-score) [5]: -0.023
glycan array binding signal (z-score) [6]: -0.073
glycan array binding signal (z-score) (Man(a1-2)Man(a1-3)Man): -0.226
glycan array binding signal (z-score) (Man(a1-6)Man): 0.458
glycan array binding signal (z-score) (MurNAc(b1-4)GlcNAc): -0.226
glycan array binding signal (z-score) [7]: -0.071
glycan array binding signal (z-score) [8]: -0.099
glycan array binding signal (z-score) [9]: -0.307
glycan array binding signal (z-score) [10]: 3.88
glycan array binding signal (z-score) [11]: -0.153
glycan array binding signal (z-score) [12]: -0.086
glycan array binding signal (z-score) [13]: 1.01
glycan array binding signal (z-score) [14]: 0.051
glycan array binding signal (z-score) [15]: -0.389
glycan array binding signal (z-score) (Neu5Ac(a2-6)Gal): -0.025
glycan array binding signal (z-score) [16]: 2
glycan array binding signal (z-score) [17]: 0.341
glycan array binding signal (z-score) [18]: 0.391
glycan array binding signal (z-score) [19]: 0.126
glycan array binding signal (z-score) [20]: 0.009
glycan array binding signal (z-score) [21]: -0.323
